In PubChem BioAssay (NCI) one finds growth data, which are given here for 14 compounds.

The structures appear in SMILES notation. About 83,000 compounds went through this panel and 20% of them were active in at least one assay; those are over-represented in the sample as a whole.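 Cells were grown in 96-well plates and exposed to the test compound at a single concentration for 48 hours; results are reported as percent growth, with values below 10 considered active.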 Values without a mark were called inactive. Calls of active or inactive are those of the source.

Test systems include SR leukemia; RPMI-8226 leukemia; OVCAR-8 ovarian; OVCAR-5 ovarian; OVCAR-4 ovarian; SK-OV-3 ovarian; IGROV1 ovarian; OVCAR-3 ovarian; HS 578T breast; NCI/ADR-RES ovarian.
Holding throughout (experiment): NCI-60 one-dose screen, 48 h (100 = growth as untreated, 0 = no growth, -100 = all killed)
Common to all, as to conditions: 10 µM unless noted

As to `O=C1Nc2ccc(F)cc2/C1=N/c1nnc(Sc2ccccc2)s1`, the growth with SR leukemia is 61%; in the assay with RPMI-8226 leukemia, 55.7%; in the assay on OVCAR-8 ovarian it was 89.7%; with OVCAR-5 ovarian, 113%; in the assay with OVCAR-4 ovarian it was 95%; in the assay on SK-OV-3 ovarian it was 97.1%. The growth in the assay on IGROV1 ovarian was 80.2%; in the assay on OVCAR-3 ovarian, 97.3%; in the assay with HS 578T breast, 94.4%; with NCI/ADR-RES ovarian, 85.3%.
For `Cn1cc(-c2nn3cc(-c4ccccc4)nc3s2)c2ccccc21`, the growth in the assay with SR leukemia was 13.2%; in the assay with RPMI-8226 leukemia, 91.2%; in the assay with OVCAR-8 ovarian it was 89.4%; with OVCAR-5 ovarian it was 70.5%; in the assay on OVCAR-4 ovarian it was 63.6%; in the assay with SK-OV-3 ovarian, 68.7%. The growth with IGROV1 ovarian was 52.1%; in the assay on OVCAR-3 ovarian, 72.7%; in the assay with HS 578T breast it was 62.3%; in the assay with NCI/ADR-RES ovarian, 70.5%.
With `N#Cc1c(-c2ccccc2)cc(-c2ccccc2)n(CCCC(=O)NO)c1=O`, the growth is 7.72% (active) with SR leukemia; 11.3% in the assay on RPMI-8226 leukemia; 12.5% in the assay with OVCAR-8 ovarian; 28.9% in the assay with OVCAR-5 ovarian; 29.6% with OVCAR-4 ovarian; 36.1% in the assay on SK-OV-3 ovarian. The growth is 25.4% with IGROV1 ovarian, 8.36% (active) in the assay with OVCAR-3 ovarian, 19.7% with HS 578T breast and -5.36% (active) in the assay with NCI/ADR-RES ovarian.
As for `CCn1cc(C(=O)NN=C2CCCCCC2)c(=O)c2ccc(C)nc21`, the growth in the assay with SR leukemia is 85.8%; in the assay on RPMI-8226 leukemia, 88.1%; in the assay on OVCAR-8 ovarian, 92.5%; with OVCAR-5 ovarian it was 92.6%; with OVCAR-4 ovarian it was 79.6%; in the assay on SK-OV-3 ovarian, 98.2%. Moreover, the growth is 81.5% in the assay on IGROV1 ovarian, 86.2% with OVCAR-3 ovarian, 80.1% in the assay on HS 578T breast and 89.4% in the assay with NCI/ADR-RES ovarian.
Consider `Cc1nn(-c2ccccc2)c(/N=C/N(C)C)c1/C=C/C(=O)c1ccc(Cl)cc1`, for which the growth was 23.4% in the assay with SR leukemia; 6.91% (active) in the assay on RPMI-8226 leukemia; 101% in the assay with OVCAR-8 ovarian; 81.7% in the assay on OVCAR-5 ovarian; 98.3% with OVCAR-4 ovarian; 111% in the assay with SK-OV-3 ovarian. In addition, the growth in the assay with IGROV1 ovarian was 81.2%; with OVCAR-3 ovarian, 103%; with HS 578T breast it was 92.2%; with NCI/ADR-RES ovarian, 86.9%.
With `CCCn1c(=S)sc2c1nc(C)n1c(Nc3ccccc3)nnc21`, the growth was 61.4% with SR leukemia; 45.9% in the assay with RPMI-8226 leukemia; 71.3% in the assay with OVCAR-8 ovarian; 107% in the assay with OVCAR-5 ovarian; 42.8% in the assay on OVCAR-4 ovarian; 89.2% in the assay with SK-OV-3 ovarian. Moreover, the growth was 80.3% in the assay on IGROV1 ovarian, 61.5% in the assay with OVCAR-3 ovarian, 97.4% with HS 578T breast and 85.4% in the assay on NCI/ADR-RES ovarian.
Regarding `CCSC1=CC(=O)c2ccccc2C1=O`, the growth is 37.6% with SR leukemia; 45.7% in the assay with RPMI-8226 leukemia; 49.4% with OVCAR-8 ovarian; 116% in the assay with OVCAR-5 ovarian; -95.2% (active) in the assay on OVCAR-4 ovarian; 95.6% in the assay with SK-OV-3 ovarian. For the same compound, the growth is 59.5% with IGROV1 ovarian, -26.7% (active) in the assay with OVCAR-3 ovarian, 94.8% in the assay on HS 578T breast and 71.8% in the assay on NCI/ADR-RES ovarian.
As to `C=C(c1ccc(C(=O)O)cn1)c1cc2c(cc1C)C(C)(C)CCC2(C)C`, the growth with SR leukemia is 82.7%; in the assay on RPMI-8226 leukemia it was 66.5%; in the assay on OVCAR-8 ovarian it was 83.7%; with OVCAR-5 ovarian it was 121%; with OVCAR-4 ovarian it was 85.2%; in the assay on SK-OV-3 ovarian it was 75.5%. For the same compound, the growth was 98.9% in the assay with IGROV1 ovarian, 87.6% in the assay on OVCAR-3 ovarian, 69.5% with HS 578T breast and 83.6% in the assay with NCI/ADR-RES ovarian.
With `COC(=O)/C=C1/SC(=Nc2cccc(Cl)c2)N(CCc2c[nH]c3ccc(O)cc23)C1=O`, the growth with SR leukemia is -8.45% (active); in the assay on RPMI-8226 leukemia, -23.9% (active); in the assay on OVCAR-8 ovarian, -4.55% (active); in the assay with OVCAR-5 ovarian, 58.7%; with OVCAR-4 ovarian, 24.9%; with SK-OV-3 ovarian it was 86.6%. The growth in the assay on IGROV1 ovarian is 4.15% (active); in the assay on OVCAR-3 ovarian it was 3.41% (active); in the assay on HS 578T breast, 27.7%; in the assay with NCI/ADR-RES ovarian, 18.4%.
In the case of `Cc1ccc(Nc2nc(-c3ccc(F)cc3)c(C#N)c(=O)n2C)cc1`, the growth in the assay on SR leukemia is 62.3%; with RPMI-8226 leukemia it was 89.4%; in the assay with OVCAR-8 ovarian it was 67.3%; with OVCAR-5 ovarian, 63.4%; in the assay with OVCAR-4 ovarian, 51%; in the assay with SK-OV-3 ovarian it was 60.1%. Besides, the growth was 67.5% in the assay on IGROV1 ovarian, 61.5% in the assay on OVCAR-3 ovarian, 44.8% with HS 578T breast and 76.2% in the assay on NCI/ADR-RES ovarian.
For `C(/C=C/c1ccccc1)=Nc1ccc(CCc2ccc(N=C/C=C/c3ccccc3)cc2)cc1`, the growth is 47.3% in the assay on SR leukemia; 94.5% in the assay on RPMI-8226 leukemia; 83.5% with OVCAR-8 ovarian; 93.6% in the assay with OVCAR-5 ovarian; 101% in the assay on OVCAR-4 ovarian; 98.6% in the assay on SK-OV-3 ovarian. For the same compound, the growth in the assay with IGROV1 ovarian is 85.8%; with OVCAR-3 ovarian, 132%; with HS 578T breast, 108%; with NCI/ADR-RES ovarian, 80.9%.
On to `COc1ccc(Nc2ncc(C(N)=O)c(NCCCNC(=O)C3CCC3)n2)cc1`, for which the growth with SR leukemia was 65.1%; in the assay with RPMI-8226 leukemia, 72.9%; with OVCAR-8 ovarian, 62.6%; in the assay on OVCAR-5 ovarian it was 109%; in the assay on OVCAR-4 ovarian, 81%; in the assay with SK-OV-3 ovarian it was 36.6%. Moreover, the growth in the assay on IGROV1 ovarian was 66.8%; in the assay with OVCAR-3 ovarian, 88.8%; in the assay on HS 578T breast, 71.5%; with NCI/ADR-RES ovarian, 100%.
For the compound `O=C(O)CCCc1cnc2c3sccc3nc(SCc3c(Cl)cccc3Cl)n12`, the growth in the assay with SR leukemia is 23.9%; in the assay with RPMI-8226 leukemia, 51.6%; in the assay with OVCAR-8 ovarian, 63.7%; in the assay on OVCAR-5 ovarian, 80.5%; with OVCAR-4 ovarian, 59.7%; in the assay with SK-OV-3 ovarian, 36.5%. In addition, the growth in the assay with IGROV1 ovarian was 54.1%; in the assay on OVCAR-3 ovarian, 7.34% (active); in the assay with HS 578T breast, 39.5%; with NCI/ADR-RES ovarian it was 45.7%.
Regarding `Cc1ccc(S(=O)(=O)n2cc(C3C(Cl)C(=O)N3c3ccc(N4CCOCC4=O)cc3)c3ccccc32)cc1` (stereo not given), the growth in the assay with SR leukemia was 24.6%; with RPMI-8226 leukemia, 21.6%; with OVCAR-8 ovarian, 55.5%; in the assay on OVCAR-5 ovarian, 78.5%; in the assay on OVCAR-4 ovarian, 52.4%; in the assay on SK-OV-3 ovarian, 93.9%. Besides, the growth with IGROV1 ovarian was 72.6%; in the assay with OVCAR-3 ovarian it was 30.4%; in the assay on HS 578T breast, 41.8%; in the assay with NCI/ADR-RES ovarian, 32.6%.
